Counter-ions that a name gives are not always drawn. ± gives the uncertainty stated by the source.
The compounds below were run on THP-1 (assay: CD86 surface expression induction over DMSO control (% over DMSO); higher = stronger dendritic cell activation). Conditions: exposure time: 24 h.
Protocol: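 hCLAT-like CD54 and CD86 surface expression on THP1 cells after 24 h exposure at a single concentration (highest non-cytotoxic concentration, or 100-200 µM if not cytotoxic). Flow cytometry (iQue) was run on 5,000 live cells.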

| SMILES | CD86 surface expression induction |
| --- | --- |
| O=c1cc(-c2ccccc2)oc2ccccc12 [Flavone] (200 µM) | 16.4 ± 4.7 |
| S=C(NC1CCCCC1)NC1CCCCC1 [N,N'-Dicyclohexylthiourea] (10 µM) | -17.9 ± 4.5 |
| O=C1Nc2ccccc2C1(c1ccc(O)cc1)c1ccc(O)cc1 [Oxyphenisatin] (100 µM) | 3.8 ± 8.1 |
| C/C=C/C=C/C=O [2,4-Hexadienal] (200 µM) | 4.48 ± 7.5 |
| CC(C)=CCOc1ccc(/C=C/C(=O)c2ccc(OCC=C(C)C)cc2OCC(=O)O)cc1 [Sofalcone] (100 µM) | -6.95 ± 7.2 |
| O=C(N/N=C/c1ccccc1O)c1ccncc1 [Salinazid] (10 µM) | 7.77 ± 2.8 |
| COc1cccc2c1C(=O)c1c(O)c3c(c(O)c1C2=O)C[C@@](O)(C(=O)CO)C[C@@H]3O[C@H]1C[C@H](N)[C@H](O[C@@H]2CCCCO2)[C@H](C)O1 [Pirarubicin*] (10 µM) | 324 ± 3.3 |
| O=C1c2cccc(O)c2C(=O)c2c(O)cc(CO)cc21 [Aloe-emodin] (100 µM) | 4.61 ± 9.4 |
| CC(C)c1ccc2cc(C(C)C)ccc2c1 [2,6-Diisopropylnaphthalene] (200 µM) | 18.9 ± 22 |
| O=c1cc(-c2ccccc2)oc2cc(O)cc(O)c12 [Chrysin] (100 µM) | 38.2 ± 51 |
| CC(C)CCCCCCCOC(=O)c1ccc(C(=O)OCCCCCCCC(C)C)c(C(=O)OCCCCCCCC(C)C)c1 [Triisodecyl trimellitate] (163 µM) | -10.7 ± 1.8 |
| CCc1oc2ccccc2c1C(=O)c1cc(I)c(O)c(I)c1 [Benziodarone] (100 µM) | 7.99 ± 3.4 |
| O=C(O)c1cn(C2CC2)c2cc(N3CCNCC3)c(F)cc2c1=O [Ciprofloxacin] (100 µM) | -5.55 ± 6.9 |
| CCCCCCC(C)O (stereo not given) [2-Octanol] (200 µM) | 0.56 ± 6.7 |
| CC(C)(C)c1ccc(S)cc1 [4-tert-Butylbenzenethiol] (200 µM) | 12.9 ± 21 |
| O=C(Nc1ccccc1)c1cc([N+](=O)[O-])ccc1Cl [2-Chloro-5-nitro-N-phenylbenzamide] (200 µM) | 31.1 ± 7.1 |
| CCCCCCCCCCC=CC1CC(=O)OC1=O (stereo not given) [3-(Dodecenyl)dihydro-2,5-furandione] (200 µM) | -8.58 ± 3 |
| Nc1nnc(-c2ccc([N+](=O)[O-])o2)o1 [2-Amino-5-(5-nitro-2-furyl)-1,3,4-oxadiazole] (10 µM) | -2.6 ± 2.1 |
| Oc1ccc2ccccc2c1N=Nc1ccccc1 [C.I. Solvent Yellow 14] (200 µM) | 3.18 ± 3.5 |
| CC1=C(/C=C/C(C)=C/C=C/C(C)=C/C=O)C(C)(C)CCC1 [13-cis-Retinal (Vitamin A aldehyde)] (100 µM) | 64.3 ± 98 |

| SMILES | CD86 surface expression induction |
| --- | --- |
| NC(=O)N/N=C/c1ccc([N+](=O)[O-])o1 [Nitrofurazone] (200 µM) | 5.94 ± 3.7 |
| CCCCCOc1ccccc1/C(=C\SC)n1ccnc1 [Neticonazole] (100 µM) | 38.9 ± 22 |
| Cc1cc(C2(c3cc(C)c(O)cc3C)OS(=O)(=O)c3ccccc32)c(C)cc1O [p-Xylenol blue] (200 µM) | 2.3 ± 1.9 |
| Clc1ccc(C(Cn2ccnc2)OCc2c(Cl)cccc2Cl)c(Cl)c1 (stereo not given) [Isoconazole] (100 µM) | 76.1 ± 95 |
| COC(=O)Nc1nc2ccc(C(=O)C3CC3)cc2[nH]1 [Cyclobendazole] (100 µM) | 7.71 ± 16 |
| CC/C=C\C/C=C\C/C=C\CCCCCCCC(=O)OCC [Ethyl linolenate] (10 µM) | -8.18 ± 6.8 |
| CCCCCCCCCCCCO [1-Dodecanol] (100 µM) | 21.8 ± 27 |
| Nc1cc(Cl)c(O)c(Cl)c1 [4-Amino-2,6-dichlorophenol] (100 µM) | -14.4 ± 29 |
| C=CC(=O)OCCCCCCOC(=O)C=C [1,6-Hexanediol diacrylate] (100 µM) | 24.1 ± 16 |
| CC(C(=O)O)c1ccc(/C=C2\CCCCC2=O)cc1 (stereo not given) [Pelubiprofen] (100 µM) | -4.77 ± 4.1 |
| Cn1sccc1=O [2-Methyl-4-isothiazolin-3-one hydrochloride] (10 µM) | -16.2 ± 4.7 |
| CC[C@@]1(O)C(=O)OCc2c1cc1n(c2=O)Cc2c-1nc1ccccc1c2/C=N/OC(C)(C)C [Gimatecan] (10 µM) | 25.6 ± 10 |
| O=C(O)Cn1c(C(=O)Nc2nc(-c3ccccc3Cl)cs2)cc2ccccc21 [Lintitript] (100 µM) | -2.3 ± 0.27 |
| O=C(O)Cc1cc(I)c(Oc2cc(I)c(O)c(I)c2)c(I)c1 [Tetrac] (100 µM) | 12.3 ± 2 |
| O=C(NS(=O)(=O)/C=C/c1ccccc1)c1ccc(F)cc1Cl (200 µM) | -3.08 ± 4.4 |
| CCOc1ccc2nc3cc(N)ccc3c(N)c2c1 [Ethacridine lactate monohydrate] (200 µM) | 42.2 ± 53 |
| CC(C)(C)c1cc(O)ccc1O [tert-Butylhydroquinone] (100 µM) | 66.8 ± 57 |
| O=C(O)c1cccnc1Nc1cccc(C(F)(F)F)c1 [Niflumic acid] (100 µM) | -3.19 ± 1.6 |
| Nc1ccccc1N [1,2-Phenylenediamine*] (200 µM) | 88.8 ± 49 |
| CCN(CC)c1ccc(C(=O)c2ccccc2C(=O)O)c(O)c1 [2-[4-(Diethylamino)-2-hydroxybenzoyl]benzoic acid] (10 µM) | -12.1 ± 11 |
